# Assay outcomes: PubChem BioAssay, National Center for Advancing Translational Sciences (NCATS)
# Shown are actives, neighbours in structure and some others; about 11% of the full set was active somewhere.
# VP16 counter: counter-screen for ROR gamma inhibitors: Gal4-VP16 reporter; hit rate 3.5% among 310,000; Potency, µM (doses to about 53.6 µM), for the others: top-dose activity, negative = inhibition, most hits filed as inhibitors; Drosophila S2 Gal4-VP16 UAS-luciferase, luminescence, 20 h;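 also: Gal4-VP16 expression switched on by copper sulfate through the metallothionein promoter; potency is read from the fitted curve at half-maximal effect; % is scaled to controls: 0 for no effect and ±100 for the full control effect; nearly all actives have a fitted effect of over 50% in size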
# IL1B secr inh: blocks inflammasome-driven IL-1 beta release | THP-1 LPS/ATP IL-1B secretion, AlphaLISA, 16 h; stronger effect = lower value | activity change, % at 57.5 µM | hit rate 4.7% among 360,000 | AID 743279; in the data active = activity change below about -50%; inconclusive = mostly about -30% to -49%; also: % is scaled to controls: 0 for no effect and ±100 for the full control effect
#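 THP-1 cells pretreated 1 hr with compounds (up to 57.5 uM final), then stimulated with LPS (250 ng/mL final) plus ATP (1.25 mM final); secreted IL-1B measured by AlphaLISA after 16 hr, decreased signal indicating inhibition.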
# MCF10A rerep: DNA re-replication induction in MCF 10a cells; hit rate 2.9% among 350,000; Potency, µM (top dose mostly 46.1 µM), for the others: at the top dose activity, positive = re-replication, usual class: activators; MCF 10A DNA re-replication, Hoechst nuclear intensity, 48 h; also: potency is read from the fitted curve at half-maximal effect; % of control where 0% means no effect; nearly all actives have a fitted effect of over 50% in size
# SW480 rerep: DNA re-replication induction in SW480 cells. SW480 DNA re-replication, Hoechst DNA content imaging, 48 h. Potency, µM (titrated, usually from 46.1 µM), without a hit: at the highest dose re-replication activation, usual class: activators. hit rate 1.8% among 340,000; also: potency is read from the fitted curve at half-maximal effect; % of control where 0% means no effect; nearly all actives have a fitted effect of over 55% in size
#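 Quantitative HTS format with DMSO vehicle controls; 48 hr drug incubation at 37 C, then 40 min Hoechst staining and scanning imager measurement at 405 nm excitation.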
# RORg inh: blocks mouse ROR gamma transcriptional activity. P51450. Drosophila S2 Gal4-RORgamma UAS-luciferase reporter, 20 h. Potency, µM (series often up to 53.6 µM), without a hit: top-dose activity change, negative = inhibition, most hits filed as inhibitors. hit rate 5.4% among 310,000; also: potency is read from the fitted curve at half-maximal effect; % is scaled to controls: 0 for no effect and ±100 for the full control effect; nearly all actives have a fitted effect of over 60% in size
# Target sequence (P51450 whole entry, looked up, the tested form may be a part): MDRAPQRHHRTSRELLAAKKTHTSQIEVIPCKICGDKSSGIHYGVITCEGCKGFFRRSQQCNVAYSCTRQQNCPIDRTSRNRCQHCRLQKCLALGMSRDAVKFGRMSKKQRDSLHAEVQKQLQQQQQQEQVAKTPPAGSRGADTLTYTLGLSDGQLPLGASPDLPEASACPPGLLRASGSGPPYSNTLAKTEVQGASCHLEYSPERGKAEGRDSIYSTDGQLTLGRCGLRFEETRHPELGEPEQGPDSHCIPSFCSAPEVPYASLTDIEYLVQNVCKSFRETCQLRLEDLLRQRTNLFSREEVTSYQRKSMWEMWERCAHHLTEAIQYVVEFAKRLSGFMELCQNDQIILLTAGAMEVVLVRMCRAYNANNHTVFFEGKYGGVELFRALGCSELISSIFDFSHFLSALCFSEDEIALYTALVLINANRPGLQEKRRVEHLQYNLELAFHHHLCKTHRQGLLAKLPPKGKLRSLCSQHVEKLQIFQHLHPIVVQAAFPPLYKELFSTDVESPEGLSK
#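 Compounds are pin-transferred onto Drosophila Schneider cells expressing a copper-inducible Gal4–ROR gamma transactivation domain fusion. After 1 hr, copper sulfate is added to 700 uM final; luciferase is read 20 hr later.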
# An asterisk follows results filed as active; u = inconclusive; x = no result given; [ ] = remark or other dose. Unless noted, calls follow the shape of the dose curve; as a rule, active = well fitted curve in the direction sought with a large enough effect; inconclusive = small, poorly fitted or top-dose-only effect, or another doubt; inactive = no such curve, though single readings can be large; an effect the other way counts as inactive or inconclusive.
SMILES,VP16 counter,IL1B secr inh,MCF10A rerep,SW480 rerep,RORg inh
COC(=O)C1=C(C)N(Cc2ccccc2)C(=NCc2cccc(Cl)c2)N[C@H]1c1ccccc1,-7%,u,u,-10%,-2%
C/C(=N\Nc1nnc2c3ccccc3n(C)c2n1)c1ccc(C)o1,5%,-65*,5%,u,-40%
NNC(=S)Nc1ccccc1Cl,11µM*,26,u,-6%,7.9µM*
CCOC(=O)c1cccc(NC(=O)CSc2nc3cccnc3n2C)c1,-27%,-53*,u,-3%,u
COc1cc2c(cc1OC)-c1cc(Nc3ccc(N(C)C)cc3)nc(=O)n1CC2,2%,-58*,u,-50%,-28%
Cc1noc(C)c1COc1ccc(CC(=O)NCCc2ccccn2)cc1,-18%,16,4%,-9%,-6%
O=C(COc1ccc(Cl)cc1)NNC(=S)NCc1ccccc1,5.6µM*,-12,3%,-3%,1.1µM*
CN(C)CCCN(C(=O)c1ccc2ccccc2c1)c1nc2cc3c(cc2s1)OCO3,-17%,-93*,-2%,3%,u
Cc1ccc(NC(=O)Cn2c(O)c(N=NC(N)=O)c3ccccc32)cc1,2%,-2,u,u,-7%
CN(C)S(=O)(=O)c1ccc(Cl)c(NC(=O)CSc2nc3c(cc2C#N)C(=O)CCC3)c1,-2%,-89*,u,2.6µM*,1%
CCN(CC)c1ccc(C=Nc2ccccc2C)c(O)c1,-3%,3,2%,u,0%
CC1(C)Cc2c(c(N3CCCCC3)[nH]c(=S)c2C#N)CS1,-4%,50,u,-5%,0%
C=C[C@@H]1c2cc(C)ccc2N(S(=O)(=O)c2ccc(C)cc2)[C@H](c2ccc(OC(C)=O)cc2)C1(C#N)C#N,x,13,3.3µM*,21%,x
COc1cc(NC(=S)NCc2ccco2)cc(OC)c1OC,20µM*,27,4%,0%,11µM*
Cc1cc(C)cc(Cn2cc(CN3CC(N4CCN(Cc5ccccc5F)CC4)CS3(=O)=O)nn2)c1 (configuration not stated),x,14,x,x,x
Cc1ccc(C(=O)N/N=C\c2ccc(Br)o2)o1,3%,-28,2%,-1%,-12%
COc1cc(-c2n[nH]c(=S)n2C(C)c2ccccc2)cc(OC)c1OC (configuration not stated),13µM*,21,u,-26%,u
COc1ccc(NC(=O)Nc2cccc3c2O[C@H](CN(C)Cc2ccc(-c4ccccc4)cc2)[C@@H](C)CN([C@H](C)CO)C3=O)cc1,x,57,-5%,-4%,x
COC(=O)[C@H](CCSC)NC(=O)c1ccc(NC[C@@H](N)CS)cc1-c1ccccc1,-18%,x,x,x,-30%
CC(Sc1nc2cc([N+](=O)[O-])ccc2n1-c1cccc(C(F)(F)F)c1)C(=O)NC(N)=O (configuration not stated),20µM*,10,7%,-5%,13µM*
Cn1c(N/N=C/c2c[nH]c3ccccc23)nc2ccccc21,4µM*,-98*,u,u,1µM*
COc1ccc(COC(=O)N/N=C2/C[C@@H](O)[C@@H](O)[C@@H]3[C@@H]4C(=O)N(Cc5ccccc5)C(=O)[C@H]4CC[C@@H]23)cc1,6%[10 µM],x,x,x,26%[10 µM]
C[C@@H]1CN([C@@H](C)CO)C(=O)c2cc(NS(=O)(=O)c3cccs3)ccc2O[C@H]1CN(C)Cc1ccc(C(F)(F)F)cc1,x,-63*,-3%,2%,x
CNC[C@@H]1OCc2ccccc2-c2c(n(C)c3ccccc23)C(=O)N([C@H](C)CO)C[C@H]1C,x,-7,x,x,x
Cc1ccc(P(=O)(c2ccc(C)cc2)[C@@H](NC(c2ccccc2)c2ccccc2)c2ccccc2)cc1,x,0,x,x,x
SMILES,VP16 counter,IL1B secr inh,MCF10A rerep,SW480 rerep,RORg inh
COc1cc(C(=O)O[C@@H]2CC3CC[C@]2(C)C3(C)C)ccc1O,-19%,x,x,x,-6%
CC[C@H](C)[C@H](NC(=O)[C@H](Cc1ccccc1)NC(=O)[C@H](C)NC(=O)[C@H](CC(=O)O)NC(=O)[C@H](CCCCN)NC(=O)[C@H](CO)NC(=O)[C@@H]1CCCN1C(=O)[C@@H]1CCC(=O)N1)C(=O)NCC(=O)N[C@@H](CC(C)C)C(=O)N[C@@H](CCSC)C(N)=O,-7%,x,x,x,0%
COc1ccc(Cl)cc1NC(=O)CN(C)CC(=O)N1CC(=O)Nc2ccccc21,x,19,u,6%,x
CCC(=O)Oc1oc(-c2ccccc2)nc1C=Nc1ccc(C)cc1,-2%,4,12%,-96%,45%
COC(=O)[C@@H]1[C@@H](C#N)C2(c3ccccc3-c3ccccc32)N(c2ccc(Cl)cc2)N1C#N,10µM*,u,5.2µM*,u,16µM*
N#C/C(=C/c1cn(-c2ccccc2)nc1-c1cccc(OCc2ccc(F)cc2)c1)C(=O)NCCCn1ccnc1,11µM*,-68*,10µM*,u,u
N#Cc1ccccc1CSc1ccc(-c2nc3ccccc3[nH]2)cn1,-3%[0.365 µM],-71*,6%,-3%,u
C=CCN(C(=O)CCc1ccccc1OC)c1nc(-c2ccc(S(C)(=O)=O)cc2)cs1,-5%,-57*,5%,27%,u
Cc1ccc2nc(N(CCCN(C)C)C(=O)c3ccc(S(=O)(=O)N4CCCCCC4)cc3)sc2c1,u,x,0%,u,11µM*
COC(=O)c1ccc(C(=O)OC)c(-n2c(=O)c3ccccc3c3ccccc3c2=O)c1,u,-3,u,4%,10µM*
COc1ccc(OC)c(N/C(N)=N/c2nc(C)cc(C)n2)c1,-5%,-77*,-1%,u,1%
Cc1cc(NC(=O)COC(=O)c2c(C)noc2C)ccc1Br,5%,8,-42%,-14%,28%
Fc1cccc(CCN2C(=S)NC[C@@H]2CC2CCCCC2)c1,6.3µM*,u,u,-1%,2µM*
CC(C)c1ccccc1NC(=O)COC(=O)c1c2c(nc3ccccc13)CCN(Cc1ccccc1)C2,-25%,-17,u,15%,23%
Oc1ccc(/C=N/Nc2cc(N3CCOCC3)nc(N3CCOCC3)n2)cc1,x,u,1%,15%,x
NS(=O)(=O)c1ccc(CCNS(=O)(=O)c2ccc3c(c2)NC(=O)CO3)cc1,-3%,-11,7%,-17%,-12%
Cc1cc(/C=C2\C(=N)N3N=CSC3=NC2=O)c(C)n1Cc1ccccc1,u,x,29µM*,-10%,u
CC(=O)Nc1ccc(SCC(c2ccccc2)N2CCN(C)CCC2=O)cc1 (configuration not stated),2%,x,x,x,-19%
Cc1nc(N2N=C3/C(=C/c4ccc(F)cc4)CCCC3C2c2ccc(F)cc2)sc1C(=O)N(C)C (configuration not stated),u,-2,29%,u,0%
CCCOc1ccc(Br)cc1CSC(=N)N,13µM*,-86*,7%,-13%,u
Cc1cc(C(=O)N/N=C/C=C/c2ccccc2)c(C)o1,11µM*,-24,2%,-4%,7.9µM*
COc1ccc(CC(=O)Nc2ccccc2-c2ccccc2)cc1OC,-29%,-28,3%,1%,27%
